Results reported in the supplement of paper PMC11732987, “Enantioselective OTUD7B fragment discovery through chemoproteomics screening and high-throughput optimisation” (Communications Chemistry, 2025).

How the values were obtained:
Assay in all cases: log2 ratio of Biotin-Ahx-Ub-VS probe labelling (fragment/DMSO); higher = less target engagement (more negative = stronger competition), active = hit call of the paper (q ≤ 0.05, log2 ratio ≤ -1)
Conditions in all cases: compound concentration: 200 uM; treatment time: 3 h
USP19 = biological target: T1, USP19 (UniProt O94966)
T1 sequence (whole entry): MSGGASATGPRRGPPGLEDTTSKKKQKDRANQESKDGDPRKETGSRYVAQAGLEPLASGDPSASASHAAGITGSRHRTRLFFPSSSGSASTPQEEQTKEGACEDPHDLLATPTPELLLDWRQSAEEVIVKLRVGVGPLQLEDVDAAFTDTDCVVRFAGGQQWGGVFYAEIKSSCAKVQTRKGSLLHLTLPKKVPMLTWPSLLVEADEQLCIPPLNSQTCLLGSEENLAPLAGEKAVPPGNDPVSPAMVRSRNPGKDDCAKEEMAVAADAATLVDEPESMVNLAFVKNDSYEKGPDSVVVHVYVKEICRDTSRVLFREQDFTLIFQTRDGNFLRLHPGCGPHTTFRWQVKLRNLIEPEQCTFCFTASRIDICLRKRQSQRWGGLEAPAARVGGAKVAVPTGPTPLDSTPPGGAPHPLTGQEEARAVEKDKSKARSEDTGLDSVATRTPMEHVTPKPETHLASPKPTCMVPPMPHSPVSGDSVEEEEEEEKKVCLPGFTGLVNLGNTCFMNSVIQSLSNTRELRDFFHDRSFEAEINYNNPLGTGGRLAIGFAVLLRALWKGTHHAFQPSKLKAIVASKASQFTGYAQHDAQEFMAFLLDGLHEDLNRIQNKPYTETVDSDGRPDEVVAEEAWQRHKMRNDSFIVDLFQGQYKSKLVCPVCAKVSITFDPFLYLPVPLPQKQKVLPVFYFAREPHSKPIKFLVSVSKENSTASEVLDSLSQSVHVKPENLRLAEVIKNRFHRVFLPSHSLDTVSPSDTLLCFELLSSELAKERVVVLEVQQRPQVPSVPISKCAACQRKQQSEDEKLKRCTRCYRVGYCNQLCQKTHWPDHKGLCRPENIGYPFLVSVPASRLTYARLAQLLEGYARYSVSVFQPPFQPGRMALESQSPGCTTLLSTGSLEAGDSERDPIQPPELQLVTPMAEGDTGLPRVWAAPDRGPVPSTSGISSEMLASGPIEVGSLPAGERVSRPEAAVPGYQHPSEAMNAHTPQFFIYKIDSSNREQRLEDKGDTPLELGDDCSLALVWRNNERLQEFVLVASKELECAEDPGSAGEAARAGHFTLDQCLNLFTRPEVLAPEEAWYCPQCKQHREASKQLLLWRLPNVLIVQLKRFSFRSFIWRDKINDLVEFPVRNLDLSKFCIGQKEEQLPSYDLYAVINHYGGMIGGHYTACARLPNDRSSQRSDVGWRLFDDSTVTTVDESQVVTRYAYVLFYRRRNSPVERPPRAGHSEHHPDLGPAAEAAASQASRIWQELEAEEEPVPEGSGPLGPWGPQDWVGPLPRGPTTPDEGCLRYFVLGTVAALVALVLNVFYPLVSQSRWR
Summary of the method: (§1)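 The table lists average log2 ratios of fragment over vehicle, from an unpaired t-test on global-median-normalised Spectronaut label-free quantities. Proteins with ≥2 unique peptides were used. Samples were HEK293T lysate (495 µg) treated in triplicate with fragment at 200 µM or vehicle for 3 h, then with Biotin-Ahx-Ub-VS (0.5 µM final) for 1 h, with labelled DUBs NeutrAvidin-enriched and run by diaPASEF LC-MS/MS.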

USP22 = biological target: T2, USP22 (UniProt Q9UPT9)
T2 sequence (whole entry): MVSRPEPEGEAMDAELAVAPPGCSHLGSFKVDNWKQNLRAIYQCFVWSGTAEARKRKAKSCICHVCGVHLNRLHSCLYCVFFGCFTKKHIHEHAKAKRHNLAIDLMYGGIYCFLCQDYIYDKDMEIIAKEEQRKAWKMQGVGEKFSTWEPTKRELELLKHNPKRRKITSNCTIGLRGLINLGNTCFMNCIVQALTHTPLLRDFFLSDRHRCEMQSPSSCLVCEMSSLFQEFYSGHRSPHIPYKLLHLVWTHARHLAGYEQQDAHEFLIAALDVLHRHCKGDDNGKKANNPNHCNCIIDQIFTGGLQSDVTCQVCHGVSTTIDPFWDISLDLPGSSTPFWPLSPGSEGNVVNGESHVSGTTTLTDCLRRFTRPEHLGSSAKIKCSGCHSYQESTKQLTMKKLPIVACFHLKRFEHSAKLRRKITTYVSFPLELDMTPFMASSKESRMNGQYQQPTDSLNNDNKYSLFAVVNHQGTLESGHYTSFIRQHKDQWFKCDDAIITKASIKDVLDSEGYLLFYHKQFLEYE
Summary of the method: as §1

USP24 = USP24 (UniProt Q9UPU5)
Sequence of USP24 (Q9UPU5 whole entry): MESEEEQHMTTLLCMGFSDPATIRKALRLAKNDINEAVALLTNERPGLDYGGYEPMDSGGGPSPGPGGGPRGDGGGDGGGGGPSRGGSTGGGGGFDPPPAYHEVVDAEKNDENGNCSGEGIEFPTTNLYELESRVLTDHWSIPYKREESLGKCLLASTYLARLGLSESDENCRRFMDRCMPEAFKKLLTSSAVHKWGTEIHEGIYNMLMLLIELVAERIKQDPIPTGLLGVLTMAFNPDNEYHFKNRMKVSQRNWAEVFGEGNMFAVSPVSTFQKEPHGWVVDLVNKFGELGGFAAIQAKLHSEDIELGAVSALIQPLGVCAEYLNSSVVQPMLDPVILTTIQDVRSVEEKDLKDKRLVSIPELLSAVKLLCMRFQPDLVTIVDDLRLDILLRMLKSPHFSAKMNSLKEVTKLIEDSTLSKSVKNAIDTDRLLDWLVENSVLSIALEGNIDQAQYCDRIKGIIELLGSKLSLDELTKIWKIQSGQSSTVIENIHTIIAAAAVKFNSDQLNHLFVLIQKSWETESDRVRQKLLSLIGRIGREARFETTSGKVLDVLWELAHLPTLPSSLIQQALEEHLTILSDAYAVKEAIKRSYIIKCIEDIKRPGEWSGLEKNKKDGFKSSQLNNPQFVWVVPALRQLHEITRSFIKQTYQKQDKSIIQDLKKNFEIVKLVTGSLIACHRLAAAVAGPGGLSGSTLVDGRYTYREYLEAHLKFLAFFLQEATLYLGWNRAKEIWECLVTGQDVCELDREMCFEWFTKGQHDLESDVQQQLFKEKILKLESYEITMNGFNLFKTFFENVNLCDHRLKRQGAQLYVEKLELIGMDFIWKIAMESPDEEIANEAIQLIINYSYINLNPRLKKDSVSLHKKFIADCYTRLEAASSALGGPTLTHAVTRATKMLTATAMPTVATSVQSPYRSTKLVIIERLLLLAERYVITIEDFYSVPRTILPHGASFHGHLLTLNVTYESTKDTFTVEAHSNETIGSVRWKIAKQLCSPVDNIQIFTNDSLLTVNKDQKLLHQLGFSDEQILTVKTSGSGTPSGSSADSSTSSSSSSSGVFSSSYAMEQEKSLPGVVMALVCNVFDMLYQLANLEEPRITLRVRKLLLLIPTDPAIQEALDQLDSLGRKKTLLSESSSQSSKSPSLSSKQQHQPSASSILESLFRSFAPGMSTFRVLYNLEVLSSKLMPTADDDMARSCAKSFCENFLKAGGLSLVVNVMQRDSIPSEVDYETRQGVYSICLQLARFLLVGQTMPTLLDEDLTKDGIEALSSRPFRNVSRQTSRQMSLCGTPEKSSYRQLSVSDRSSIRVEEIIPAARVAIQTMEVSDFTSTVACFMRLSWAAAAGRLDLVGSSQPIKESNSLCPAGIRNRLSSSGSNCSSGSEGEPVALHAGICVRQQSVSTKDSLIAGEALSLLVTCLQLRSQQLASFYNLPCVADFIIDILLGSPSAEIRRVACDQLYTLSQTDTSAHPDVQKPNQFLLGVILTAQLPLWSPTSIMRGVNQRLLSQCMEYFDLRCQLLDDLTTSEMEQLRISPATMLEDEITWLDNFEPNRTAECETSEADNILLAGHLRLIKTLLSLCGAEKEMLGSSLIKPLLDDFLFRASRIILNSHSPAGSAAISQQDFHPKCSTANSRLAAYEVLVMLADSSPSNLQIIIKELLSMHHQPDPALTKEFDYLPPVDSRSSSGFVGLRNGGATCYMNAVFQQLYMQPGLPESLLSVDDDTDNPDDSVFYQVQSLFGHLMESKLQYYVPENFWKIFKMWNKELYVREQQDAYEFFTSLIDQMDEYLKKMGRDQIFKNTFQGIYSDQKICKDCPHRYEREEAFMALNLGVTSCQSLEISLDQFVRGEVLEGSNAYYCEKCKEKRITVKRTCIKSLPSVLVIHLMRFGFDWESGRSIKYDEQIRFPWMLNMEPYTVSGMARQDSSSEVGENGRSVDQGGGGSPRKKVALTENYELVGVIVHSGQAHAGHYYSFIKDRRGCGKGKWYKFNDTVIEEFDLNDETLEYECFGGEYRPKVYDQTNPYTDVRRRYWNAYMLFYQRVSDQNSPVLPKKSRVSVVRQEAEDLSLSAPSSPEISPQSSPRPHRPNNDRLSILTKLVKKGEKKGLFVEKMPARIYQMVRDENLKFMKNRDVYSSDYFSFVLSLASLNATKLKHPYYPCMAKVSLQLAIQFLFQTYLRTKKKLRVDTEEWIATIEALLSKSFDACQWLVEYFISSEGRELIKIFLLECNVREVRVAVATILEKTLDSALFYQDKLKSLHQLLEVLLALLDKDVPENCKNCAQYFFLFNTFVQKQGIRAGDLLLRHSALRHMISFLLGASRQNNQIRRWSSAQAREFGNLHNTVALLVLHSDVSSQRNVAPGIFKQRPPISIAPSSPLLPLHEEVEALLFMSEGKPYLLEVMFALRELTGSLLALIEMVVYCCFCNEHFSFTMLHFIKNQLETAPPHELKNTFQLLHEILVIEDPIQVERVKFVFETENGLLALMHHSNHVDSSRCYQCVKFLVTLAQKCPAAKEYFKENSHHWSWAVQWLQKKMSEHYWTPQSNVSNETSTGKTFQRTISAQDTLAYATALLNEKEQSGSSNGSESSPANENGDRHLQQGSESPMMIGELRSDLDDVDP
Summary of the method: as §1

USP25 = biological target: T3, USP25 (UniProt Q9UHP3)
T3 sequence (whole entry): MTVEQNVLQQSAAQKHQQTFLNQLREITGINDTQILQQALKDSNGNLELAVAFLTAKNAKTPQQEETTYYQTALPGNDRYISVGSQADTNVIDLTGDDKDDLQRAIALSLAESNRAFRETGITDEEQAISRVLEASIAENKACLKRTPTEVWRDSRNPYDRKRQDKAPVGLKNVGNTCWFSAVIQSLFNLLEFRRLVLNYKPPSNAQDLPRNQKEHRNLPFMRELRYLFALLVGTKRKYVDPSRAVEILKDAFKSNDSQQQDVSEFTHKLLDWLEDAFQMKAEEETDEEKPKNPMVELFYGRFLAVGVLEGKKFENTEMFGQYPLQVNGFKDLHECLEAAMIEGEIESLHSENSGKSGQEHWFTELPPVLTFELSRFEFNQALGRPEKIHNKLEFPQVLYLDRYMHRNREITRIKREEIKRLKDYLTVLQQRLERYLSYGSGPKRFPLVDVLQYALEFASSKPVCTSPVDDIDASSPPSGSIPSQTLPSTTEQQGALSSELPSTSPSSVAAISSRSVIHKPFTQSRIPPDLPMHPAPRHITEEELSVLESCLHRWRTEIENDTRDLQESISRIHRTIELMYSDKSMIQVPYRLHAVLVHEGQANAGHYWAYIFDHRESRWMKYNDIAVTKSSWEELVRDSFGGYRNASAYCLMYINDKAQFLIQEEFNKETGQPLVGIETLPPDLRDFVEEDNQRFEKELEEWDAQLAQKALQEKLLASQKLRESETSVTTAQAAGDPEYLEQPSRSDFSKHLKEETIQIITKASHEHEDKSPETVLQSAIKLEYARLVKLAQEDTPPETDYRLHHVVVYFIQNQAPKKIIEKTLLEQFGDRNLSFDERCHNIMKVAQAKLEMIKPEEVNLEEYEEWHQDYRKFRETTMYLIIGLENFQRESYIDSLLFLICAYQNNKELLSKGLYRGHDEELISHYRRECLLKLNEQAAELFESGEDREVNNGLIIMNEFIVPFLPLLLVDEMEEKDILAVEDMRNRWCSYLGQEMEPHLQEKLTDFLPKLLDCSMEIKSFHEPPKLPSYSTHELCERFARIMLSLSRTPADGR
Summary of the method: as §1

USP28 = biological target: T4, USP28 (UniProt Q96RU2)
T4 sequence (whole entry): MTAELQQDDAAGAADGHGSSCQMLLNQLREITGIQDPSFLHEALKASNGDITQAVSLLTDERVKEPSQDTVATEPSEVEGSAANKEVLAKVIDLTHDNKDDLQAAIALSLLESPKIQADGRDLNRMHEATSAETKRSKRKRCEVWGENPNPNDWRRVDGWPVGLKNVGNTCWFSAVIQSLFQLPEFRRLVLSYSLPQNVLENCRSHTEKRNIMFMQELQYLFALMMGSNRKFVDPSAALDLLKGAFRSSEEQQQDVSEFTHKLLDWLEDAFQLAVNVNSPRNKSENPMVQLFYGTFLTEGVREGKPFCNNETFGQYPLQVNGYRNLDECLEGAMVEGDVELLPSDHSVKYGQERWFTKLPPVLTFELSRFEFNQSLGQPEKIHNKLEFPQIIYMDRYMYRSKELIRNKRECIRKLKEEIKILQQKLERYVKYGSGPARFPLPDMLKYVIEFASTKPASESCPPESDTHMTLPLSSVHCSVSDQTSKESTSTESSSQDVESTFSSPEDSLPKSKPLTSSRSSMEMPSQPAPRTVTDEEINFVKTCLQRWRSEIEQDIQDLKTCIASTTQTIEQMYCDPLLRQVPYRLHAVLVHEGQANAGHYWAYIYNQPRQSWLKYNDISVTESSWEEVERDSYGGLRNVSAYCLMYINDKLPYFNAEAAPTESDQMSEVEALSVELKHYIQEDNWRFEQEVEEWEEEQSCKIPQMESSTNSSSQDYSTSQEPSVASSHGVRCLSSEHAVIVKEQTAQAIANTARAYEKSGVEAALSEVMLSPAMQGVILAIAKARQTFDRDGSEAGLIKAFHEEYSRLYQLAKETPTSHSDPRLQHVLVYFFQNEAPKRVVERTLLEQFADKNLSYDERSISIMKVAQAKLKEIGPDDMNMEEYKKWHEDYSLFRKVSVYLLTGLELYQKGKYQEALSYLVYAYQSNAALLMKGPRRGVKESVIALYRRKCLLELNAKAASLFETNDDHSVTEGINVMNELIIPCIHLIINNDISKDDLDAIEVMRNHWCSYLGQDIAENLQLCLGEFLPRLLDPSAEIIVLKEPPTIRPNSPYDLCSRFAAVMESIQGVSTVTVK
Summary of the method: as §1

Measured: log2 ratio of Biotin-Ahx-Ub-VS probe labelling

Cc1ccc(CN(CCO)C(=O)CCl)cc1
inactive: USP19 -0.37 | USP22 -0.0829 | USP24 -0.445 | USP25 -0.431 | USP28 -0.569
